# Measured values published in publication PMC7862700, “An all-to-all approach to the identification of sequence-specific readers for epigenetic DNA modifications on cytosine”.
# Assays:
# Assay in all cases: DAPPL (digital affinity profiling via proximity ligation, sequencing); 10 mM Tris-HCl pH 7.5, 50 mM NaCl, 1 mM DTT, 4% glycerol, room temperature, 30 min; GST-TFs on glutathione beads, 16-mer random dsDNA library, 0.1% formaldehyde crosslink after washing; high values mean tight binding
# Conditions in all cases: protein: recombinant; tags: N-terminal GST; dsDNA, one strand shown
# ELK1 = target: T1, ELK1 (Homo sapiens, UniProt P19419 1-428)
# T1 sequence: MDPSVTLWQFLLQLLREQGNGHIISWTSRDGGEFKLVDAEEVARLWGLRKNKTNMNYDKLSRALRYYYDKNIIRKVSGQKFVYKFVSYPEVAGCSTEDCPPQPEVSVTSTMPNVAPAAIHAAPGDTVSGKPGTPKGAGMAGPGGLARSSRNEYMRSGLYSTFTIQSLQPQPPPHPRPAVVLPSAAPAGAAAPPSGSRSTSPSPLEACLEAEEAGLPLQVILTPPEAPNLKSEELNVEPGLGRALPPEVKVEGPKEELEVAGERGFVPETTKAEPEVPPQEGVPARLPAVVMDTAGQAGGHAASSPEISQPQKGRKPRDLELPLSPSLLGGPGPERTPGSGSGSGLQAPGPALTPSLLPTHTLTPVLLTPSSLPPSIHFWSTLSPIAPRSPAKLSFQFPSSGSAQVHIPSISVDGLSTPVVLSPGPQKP
# Summary of the method: (§1)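 Pools were built from human transcription factors expressed in yeast as GST fusions, captured on glutathione beads and DNA-barcoded, along with a tag-only sample. Incubation with 200 nmole of a 16-mer random double-stranded DNA library lasted 30 min at room temperature in Tris/NaCl/DTT/glycerol buffer, and was followed by washing, 0.1% formaldehyde crosslinking, proximity ligation, PCR amplification and Illumina NextSeq500 sequencing. Binding signal is the quotient of each hexamer's read frequency for a factor and its frequency for the tag-only sample.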
# GABPA = target: T2, GABPA (Homo sapiens, UniProt Q06546 1-454)
# T2 sequence: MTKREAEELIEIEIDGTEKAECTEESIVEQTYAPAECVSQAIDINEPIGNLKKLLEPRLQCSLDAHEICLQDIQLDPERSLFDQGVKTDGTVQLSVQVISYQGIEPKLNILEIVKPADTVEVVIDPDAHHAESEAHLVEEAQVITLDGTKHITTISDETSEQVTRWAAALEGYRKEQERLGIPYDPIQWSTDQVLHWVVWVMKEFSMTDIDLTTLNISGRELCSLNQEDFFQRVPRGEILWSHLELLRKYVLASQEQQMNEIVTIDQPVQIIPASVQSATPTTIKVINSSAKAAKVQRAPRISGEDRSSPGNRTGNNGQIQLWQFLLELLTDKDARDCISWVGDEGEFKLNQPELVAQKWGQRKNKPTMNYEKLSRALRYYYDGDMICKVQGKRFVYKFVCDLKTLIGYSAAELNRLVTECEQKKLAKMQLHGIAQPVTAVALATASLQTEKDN
# Summary of the method: as §1
# ELF1 = ELF1 (Homo sapiens, UniProt P32519 1-619)
# Chain of ELF1 (P32519 whole entry): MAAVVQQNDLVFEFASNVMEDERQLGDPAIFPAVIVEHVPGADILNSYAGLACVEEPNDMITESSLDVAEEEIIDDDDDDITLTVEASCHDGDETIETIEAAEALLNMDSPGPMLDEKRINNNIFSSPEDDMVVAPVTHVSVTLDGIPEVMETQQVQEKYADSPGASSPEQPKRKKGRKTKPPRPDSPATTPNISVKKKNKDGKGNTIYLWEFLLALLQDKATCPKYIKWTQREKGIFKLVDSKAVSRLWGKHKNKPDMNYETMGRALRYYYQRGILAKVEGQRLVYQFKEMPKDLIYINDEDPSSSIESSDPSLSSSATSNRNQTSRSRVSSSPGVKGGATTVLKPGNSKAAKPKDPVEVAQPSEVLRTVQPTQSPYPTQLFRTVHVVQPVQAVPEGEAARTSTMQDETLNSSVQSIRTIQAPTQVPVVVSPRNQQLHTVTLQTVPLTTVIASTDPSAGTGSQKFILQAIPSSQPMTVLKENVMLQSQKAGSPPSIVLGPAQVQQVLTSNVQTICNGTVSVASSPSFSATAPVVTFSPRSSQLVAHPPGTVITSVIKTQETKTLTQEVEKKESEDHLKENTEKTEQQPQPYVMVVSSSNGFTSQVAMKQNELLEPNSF
# Summary of the method: as §1
# ELK3 = target: T3, ELK3 (Homo sapiens, UniProt P41970 1-407)
# T3 sequence: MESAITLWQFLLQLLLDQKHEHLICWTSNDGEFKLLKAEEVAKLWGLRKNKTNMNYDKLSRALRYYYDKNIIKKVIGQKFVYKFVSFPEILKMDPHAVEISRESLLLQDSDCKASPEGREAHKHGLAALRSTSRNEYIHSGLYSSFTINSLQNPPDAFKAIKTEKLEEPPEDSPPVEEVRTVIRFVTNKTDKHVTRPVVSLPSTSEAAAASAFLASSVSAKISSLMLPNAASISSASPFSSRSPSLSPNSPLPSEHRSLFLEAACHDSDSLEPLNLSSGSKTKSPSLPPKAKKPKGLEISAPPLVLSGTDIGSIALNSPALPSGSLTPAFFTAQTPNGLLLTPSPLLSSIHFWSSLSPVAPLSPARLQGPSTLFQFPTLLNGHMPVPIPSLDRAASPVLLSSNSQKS
# Summary of the method: as §1
# ELK4 = target: T4, ELK4 (Homo sapiens, UniProt P28324-2 1-405)
# T4 sequence: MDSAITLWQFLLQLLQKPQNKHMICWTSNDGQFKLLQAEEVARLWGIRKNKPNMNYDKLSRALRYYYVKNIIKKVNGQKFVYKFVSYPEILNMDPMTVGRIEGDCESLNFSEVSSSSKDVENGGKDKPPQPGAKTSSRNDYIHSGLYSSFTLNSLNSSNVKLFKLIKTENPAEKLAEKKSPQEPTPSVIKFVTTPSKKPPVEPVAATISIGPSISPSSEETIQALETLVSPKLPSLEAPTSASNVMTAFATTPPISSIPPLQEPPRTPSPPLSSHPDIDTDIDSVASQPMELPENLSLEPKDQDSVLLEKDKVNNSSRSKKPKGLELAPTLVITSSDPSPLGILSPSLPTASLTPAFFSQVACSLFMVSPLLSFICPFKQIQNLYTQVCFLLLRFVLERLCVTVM
# Summary of the method: as §1
# ETV2 = target: T5, ETV2 (Homo sapiens, UniProt O00321 1-342)
# T5 sequence: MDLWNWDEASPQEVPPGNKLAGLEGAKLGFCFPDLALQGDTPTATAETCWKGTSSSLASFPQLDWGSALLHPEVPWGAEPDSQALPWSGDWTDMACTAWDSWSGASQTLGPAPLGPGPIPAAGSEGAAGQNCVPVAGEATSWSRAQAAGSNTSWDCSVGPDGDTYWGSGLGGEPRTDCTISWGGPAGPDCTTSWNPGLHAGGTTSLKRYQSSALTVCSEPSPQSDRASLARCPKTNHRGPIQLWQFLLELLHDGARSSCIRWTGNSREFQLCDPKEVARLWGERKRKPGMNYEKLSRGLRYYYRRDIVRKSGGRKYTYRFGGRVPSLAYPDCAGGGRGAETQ
# Summary of the method: as §1
# ELF3 = target: T6, ELF3 (Homo sapiens, UniProt P78545 1-371)
# T6 sequence: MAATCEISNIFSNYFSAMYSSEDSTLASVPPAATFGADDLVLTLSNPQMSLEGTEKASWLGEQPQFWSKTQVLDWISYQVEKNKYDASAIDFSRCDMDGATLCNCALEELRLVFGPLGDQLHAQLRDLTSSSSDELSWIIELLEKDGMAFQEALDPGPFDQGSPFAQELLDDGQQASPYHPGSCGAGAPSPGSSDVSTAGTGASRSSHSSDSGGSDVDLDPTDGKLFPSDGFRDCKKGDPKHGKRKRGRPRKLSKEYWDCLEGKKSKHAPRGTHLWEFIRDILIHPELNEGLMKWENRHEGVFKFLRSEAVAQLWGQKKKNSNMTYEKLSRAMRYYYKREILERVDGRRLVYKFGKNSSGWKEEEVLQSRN
# Summary of the method: as §1
# ERF = target: T7, ERF (Homo sapiens, UniProt P50548 1-548)
# T7 sequence: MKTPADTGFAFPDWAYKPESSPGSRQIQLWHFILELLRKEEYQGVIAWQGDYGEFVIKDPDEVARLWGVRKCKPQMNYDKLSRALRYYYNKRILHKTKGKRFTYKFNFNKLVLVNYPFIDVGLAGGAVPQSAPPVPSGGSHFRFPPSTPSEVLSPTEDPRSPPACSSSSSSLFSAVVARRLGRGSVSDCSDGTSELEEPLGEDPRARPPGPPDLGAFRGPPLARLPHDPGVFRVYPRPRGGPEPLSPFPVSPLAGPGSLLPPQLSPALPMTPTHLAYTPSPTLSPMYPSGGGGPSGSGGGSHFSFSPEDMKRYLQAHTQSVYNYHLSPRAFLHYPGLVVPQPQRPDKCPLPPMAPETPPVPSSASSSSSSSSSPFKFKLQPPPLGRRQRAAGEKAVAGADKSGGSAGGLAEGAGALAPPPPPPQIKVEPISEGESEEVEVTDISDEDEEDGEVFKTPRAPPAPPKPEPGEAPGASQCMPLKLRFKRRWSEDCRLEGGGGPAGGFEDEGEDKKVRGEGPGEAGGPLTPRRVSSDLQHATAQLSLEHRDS
# Summary of the method: as §1
# SPDEF = target: T8, SPDEF (Homo sapiens, UniProt O95238 1-335)
# T8 sequence: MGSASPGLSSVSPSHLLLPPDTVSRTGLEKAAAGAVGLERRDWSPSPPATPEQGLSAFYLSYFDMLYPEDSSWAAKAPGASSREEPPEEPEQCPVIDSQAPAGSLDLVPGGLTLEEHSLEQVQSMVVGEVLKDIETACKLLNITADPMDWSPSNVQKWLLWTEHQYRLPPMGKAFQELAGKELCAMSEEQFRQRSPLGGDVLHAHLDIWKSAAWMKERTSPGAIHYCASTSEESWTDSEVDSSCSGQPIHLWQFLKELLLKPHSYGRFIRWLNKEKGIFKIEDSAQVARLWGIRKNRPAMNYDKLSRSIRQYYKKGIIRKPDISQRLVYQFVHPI
# Summary of the method: as §1
# ETV3 = target: T9, ETV3 (Homo sapiens, UniProt P41162-2 1-143)
# T9 sequence: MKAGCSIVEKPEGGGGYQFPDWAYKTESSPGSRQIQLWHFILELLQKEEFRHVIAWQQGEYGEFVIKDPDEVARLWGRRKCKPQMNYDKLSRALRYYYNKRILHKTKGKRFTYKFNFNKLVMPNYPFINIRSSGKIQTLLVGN
# Summary of the method: as §1
# ETV6 = ETV6 (Homo sapiens, UniProt P41212 1-452)
# Chain of ETV6 (P41212 whole entry): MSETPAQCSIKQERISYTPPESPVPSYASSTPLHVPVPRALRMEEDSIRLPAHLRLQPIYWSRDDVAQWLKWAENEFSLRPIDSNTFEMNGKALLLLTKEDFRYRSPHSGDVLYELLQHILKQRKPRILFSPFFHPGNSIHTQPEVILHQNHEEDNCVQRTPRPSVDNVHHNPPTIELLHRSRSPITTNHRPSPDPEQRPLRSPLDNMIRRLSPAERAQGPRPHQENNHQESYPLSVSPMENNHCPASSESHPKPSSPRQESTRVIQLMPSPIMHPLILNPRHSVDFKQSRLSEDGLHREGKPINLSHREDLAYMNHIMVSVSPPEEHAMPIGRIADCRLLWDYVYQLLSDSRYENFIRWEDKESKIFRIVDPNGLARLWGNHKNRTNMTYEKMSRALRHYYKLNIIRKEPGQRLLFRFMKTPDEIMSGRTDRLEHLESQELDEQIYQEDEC
# Summary of the method: as §1
# SPI1 = SPI1 (Homo sapiens, UniProt P17947 1-270)
# Summary of the method: as §1
# SPIB = SPIB (Homo sapiens, UniProt Q01892 1-262)
# Chain of SPIB (Q01892 whole entry): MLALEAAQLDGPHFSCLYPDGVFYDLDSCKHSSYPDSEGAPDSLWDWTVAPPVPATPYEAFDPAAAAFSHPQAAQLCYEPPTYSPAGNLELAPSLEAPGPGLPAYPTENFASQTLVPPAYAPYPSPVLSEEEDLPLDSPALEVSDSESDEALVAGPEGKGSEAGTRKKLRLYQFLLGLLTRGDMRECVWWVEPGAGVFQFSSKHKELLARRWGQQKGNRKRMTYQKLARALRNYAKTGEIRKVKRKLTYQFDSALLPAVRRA
# Summary of the method: as §1
# FEV = target: T10, FEV (Homo sapiens, UniProt Q99581 1-238)
# T10 sequence: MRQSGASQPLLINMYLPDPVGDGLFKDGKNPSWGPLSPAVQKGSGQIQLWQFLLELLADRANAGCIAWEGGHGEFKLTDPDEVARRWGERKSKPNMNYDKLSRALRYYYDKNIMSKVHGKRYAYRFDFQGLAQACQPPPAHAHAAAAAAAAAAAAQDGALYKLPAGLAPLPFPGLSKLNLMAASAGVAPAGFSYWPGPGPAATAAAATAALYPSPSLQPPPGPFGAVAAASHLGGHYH
# Summary of the method: as §1
# ELF4 = ELF4 (Homo sapiens, UniProt Q99607 1-663)
# Chain of ELF4 (Q99607 whole entry): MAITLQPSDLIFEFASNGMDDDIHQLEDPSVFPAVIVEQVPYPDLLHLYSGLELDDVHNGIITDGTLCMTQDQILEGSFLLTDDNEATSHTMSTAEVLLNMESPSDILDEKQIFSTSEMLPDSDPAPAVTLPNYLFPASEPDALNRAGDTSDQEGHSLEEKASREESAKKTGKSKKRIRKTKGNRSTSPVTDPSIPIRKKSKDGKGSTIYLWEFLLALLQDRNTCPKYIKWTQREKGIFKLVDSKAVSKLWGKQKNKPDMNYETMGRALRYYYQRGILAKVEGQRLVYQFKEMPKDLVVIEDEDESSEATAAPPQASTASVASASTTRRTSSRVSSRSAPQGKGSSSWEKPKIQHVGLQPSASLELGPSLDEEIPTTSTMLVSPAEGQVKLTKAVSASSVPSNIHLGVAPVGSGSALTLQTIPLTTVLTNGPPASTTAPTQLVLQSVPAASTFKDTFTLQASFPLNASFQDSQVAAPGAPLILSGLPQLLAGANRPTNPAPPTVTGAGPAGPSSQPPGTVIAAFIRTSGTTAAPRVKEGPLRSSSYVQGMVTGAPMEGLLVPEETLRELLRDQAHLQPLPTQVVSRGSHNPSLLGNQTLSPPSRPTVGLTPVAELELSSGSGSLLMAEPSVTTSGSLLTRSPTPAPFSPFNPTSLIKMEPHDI
# Summary of the method: as §1
# ETV3L = target: T11, ETV3L (Homo sapiens, UniProt Q6ZN32 1-361)
# T11 sequence: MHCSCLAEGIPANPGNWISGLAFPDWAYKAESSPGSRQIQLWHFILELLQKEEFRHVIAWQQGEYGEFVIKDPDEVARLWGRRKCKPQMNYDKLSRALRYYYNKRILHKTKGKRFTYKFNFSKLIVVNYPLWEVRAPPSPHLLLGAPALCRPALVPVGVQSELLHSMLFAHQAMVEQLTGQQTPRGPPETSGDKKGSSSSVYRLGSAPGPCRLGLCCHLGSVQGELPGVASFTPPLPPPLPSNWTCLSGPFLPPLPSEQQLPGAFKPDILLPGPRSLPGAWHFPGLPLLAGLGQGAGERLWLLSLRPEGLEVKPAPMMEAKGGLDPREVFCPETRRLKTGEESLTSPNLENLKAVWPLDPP
# Summary of the method: as §1
# ETV7 = target: T12, ETV7 (Homo sapiens, UniProt Q9Y603 1-341)
# T12 sequence: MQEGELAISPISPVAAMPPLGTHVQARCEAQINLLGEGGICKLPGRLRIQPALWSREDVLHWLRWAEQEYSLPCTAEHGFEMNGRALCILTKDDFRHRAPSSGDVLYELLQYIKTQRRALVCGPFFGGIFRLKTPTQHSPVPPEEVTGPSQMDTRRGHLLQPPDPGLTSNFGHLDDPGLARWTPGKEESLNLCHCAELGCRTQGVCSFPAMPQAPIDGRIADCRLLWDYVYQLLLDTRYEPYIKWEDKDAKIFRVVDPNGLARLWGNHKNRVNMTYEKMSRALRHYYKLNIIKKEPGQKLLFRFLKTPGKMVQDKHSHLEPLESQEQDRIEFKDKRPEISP
# Summary of the method: as §1
# ELF5 = target: T13, ELF5 (Homo sapiens, UniProt Q9UKW6-2 1-255)
# T13 sequence: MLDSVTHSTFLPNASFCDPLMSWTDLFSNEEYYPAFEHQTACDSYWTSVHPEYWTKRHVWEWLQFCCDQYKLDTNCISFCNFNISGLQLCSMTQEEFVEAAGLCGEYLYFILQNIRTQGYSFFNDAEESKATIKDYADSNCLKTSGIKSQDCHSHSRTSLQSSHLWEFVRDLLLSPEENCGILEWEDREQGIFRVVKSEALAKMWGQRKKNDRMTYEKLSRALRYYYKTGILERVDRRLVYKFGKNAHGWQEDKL
# Summary of the method: as §1
Sequence,binding signal (ELK1),binding signal (GABPA),binding signal (ELF1),binding signal (ELK3),binding signal (ELK4),binding signal (ETV2),binding signal (ELF3),binding signal (ERF),binding signal (SPDEF),binding signal (ETV3),binding signal (ETV6),binding signal (SPI1),binding signal (SPIB),binding signal (FEV),binding signal (ELF4),binding signal (ETV3L),binding signal (ETV7),binding signal (ELF5)
CAAACG,"1.04 fold enrichment (6-mer frequency, TF over GST control)","1.05 fold enrichment (6-mer frequency, TF over GST control)","1.04 fold enrichment (6-mer frequency, TF over GST control)","1.07 fold enrichment (6-mer frequency, TF over GST control)","1.05 fold enrichment (6-mer frequency, TF over GST control)","1.02 fold enrichment (6-mer frequency, TF over GST control)","1.06 fold enrichment (6-mer frequency, TF over GST control)","1.03 fold enrichment (6-mer frequency, TF over GST control)","1.02 fold enrichment (6-mer frequency, TF over GST control)","1.04 fold enrichment (6-mer frequency, TF over GST control)","1.02 fold enrichment (6-mer frequency, TF over GST control)",,,,,,,
TCGCGG,,"1.07 fold enrichment (6-mer frequency, TF over GST control)","1.02 fold enrichment (6-mer frequency, TF over GST control)",,"1.05 fold enrichment (6-mer frequency, TF over GST control)","1.11 fold enrichment (6-mer frequency, TF over GST control)","1.03 fold enrichment (6-mer frequency, TF over GST control)","1.09 fold enrichment (6-mer frequency, TF over GST control)","1.01 fold enrichment (6-mer frequency, TF over GST control)","1.04 fold enrichment (6-mer frequency, TF over GST control)",,"1 fold enrichment (6-mer frequency, TF over GST control)","1.02 fold enrichment (6-mer frequency, TF over GST control)","1.02 fold enrichment (6-mer frequency, TF over GST control)","1.03 fold enrichment (6-mer frequency, TF over GST control)","1.04 fold enrichment (6-mer frequency, TF over GST control)","1.02 fold enrichment (6-mer frequency, TF over GST control)","1 fold enrichment (6-mer frequency, TF over GST control)"
